# Sampled rows, rich in hits. Any-hit rate of the full collection: about 19%.
# HT1080-NT tox = qHTS for induction of synthetic lethality in tumor cells producing 2HG: qHTS for the HT-1080-NT fibrosarcoma cell line | HT-1080-NT fibrosarcoma viability, CellTiter-Glo ATP luminescence, 48 h | Potency, µM (doses to about 46.1 µM), usual class: cytotoxic | 1.6% of 360,000 active | AID 686970, 2013;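 note: NT is the 2HG producing partner of a matched IDH1 knockdown line; nearly all actives have a fitted effect of over 55% in size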
#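 Luminescent CellTiter-Glo readout after 48 hours of compound exposure at 37 degrees C defined viability of HT-1080-NT cells. Activity was normalized to DMSO wells and cell-free media wells; concentration-response curves were fitted and assigned curve classes.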
# IL-1B inflam inh = qHTS for Inhibitors of Inflammasome Signaling: IL-1-beta AlphaLISA Primary Screen; THP-1 LPS/ATP IL-1B secretion, AlphaLISA, 16 h; active compounds read low; activity change, % at 57.5 µM; 4.7% of 360,000 active; in the data active = activity change below about -50%; inconclusive = mostly about -30% to -49%
#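 Secreted IL-1B measured by AlphaLISA bead assay after 16 h compound exposure of THP-1 cells; compounds (final up to 57.5 uM) added 1 h before LPS (250 ng/mL) and ATP (1.25 mM) stimulation; lower signal means less secretion.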
# DT40 TDP1 no CPT = qHTS for Inhibitors of human tyrosyl-DNA phosphodiesterase 1 (TDP1): qHTS in cells in absence of CPT. DT40 Tdp1-/- hTDP1 cells, no CPT, ATP luminescence, 48 h. Potency, µM (top dose mostly 46.2 µM), hits mostly inhibitors. 15% of 420,000 active. AID 686978, 2013; note: nearly all actives have a fitted effect of over 55% in size
#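 Chicken DT40 Tdp1-/- cells stably complemented with human TDP1 were seeded at 400 cells/well with DMSO in place of 20 nM camptothecin. After compound pinning, cells grew at least 48 hr at 37 °C; viability read by CellTiter-Glo luminescence.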
# HT1080 IDH1KD tx = qHTS for induction of synthetic lethality in tumor cells producing 2HG: qHTS for the HT-1080-IDH1KD cell line. HT-1080 IDH1 knockdown viability, ATP luminescence, 48 h. Potency, µM (top dose mostly 46.1 µM), usual class: cytotoxic. 2% of 360,000 active
#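 After a 2 h attachment period, IDH1KD HT-1080 cells took pin-transferred compound for 48 h at 37 °C; ATP-based luminescence after 10 min room-temperature reagent incubation reported viability.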
# DT40 TDP1 CPT = qHTS for Inhibitors of human tyrosyl-DNA phosphodiesterase 1 (TDP1): qHTS in cells in presence of CPT | chicken DT40 Tdp1-/-;hTDP1 cells + 20 nM CPT, ATP luminescence, 48 h | Potency, µM (series often up to 46.2 µM), actives largely listed as inhibitors | 12% of 420,000 active; note: nearly all actives have a fitted effect of over 55% in size
#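 Chicken DT40 Tdp1-/- cells complemented with human TDP1, 400 cells/well, exposed to compounds plus 20 nM camptothecin for at least 48 h at 37 C; viability read as ATP content by CellTiter-Glo luminescence.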
# Numbers stand for hits; i = inactive; ? = inconclusive; nt = not tested or not shown; ! = repeats disagree; [ ] = remark or other dose. Unless noted, calls come from the whole dose curve; as a rule, active = well fitted curve in the direction sought with a large enough effect; inconclusive = small, poorly fitted or top-dose-only effect, or another doubt; inactive = no such curve, though single readings can be large; an effect the other way counts as inactive or inconclusive.
SMILES,HT1080-NT tox,IL-1B inflam inh,DT40 TDP1 no CPT,HT1080 IDH1KD tx,DT40 TDP1 CPT
Cc1ccnc2c1NC(=O)c1cccnc1N2C1CC1,i,i,8.2µM!,?,6.5µM!
O=C(/C=C/C=C/c1ccccc1)CC1(O)C(=O)Nc2ccccc21 (centres undefined),?,i,?,?,?
COC(=O)C1=C(c2ccc(OC(F)(F)F)cc2)C[C@@H]2CC[C@H]1N2C(=O)NCc1ccc(F)cc1,i,i,20.6µM,i,18.4µM
CC(=O)O[C@H]1CC[C@]2(C)C3CC[C@@]4(C)C(C[C@@H](O)[C@@H]4O)C3[C@@H](OC(C)=O)C[C@H]2C1 (some centres undefined),i,i,i,i,i
c1ccc(-c2ccc(-c3n(-c4ccccn4)c4ccccc4[n+]3-c3ccccn3)cc2)cc1,?,i,8.2µM,?,5.8µM
CCOc1ccc(-c2nc(CSCC(=O)NCCc3ccc(OCC)c(OCC)c3)c(C)o2)cc1,nt,nt,16µM,nt,15µM
O=P(O)(O)CN1CCNCCN(CP(=O)(O)O)CCNCC1,i,i,6.5µM,15µM,6.5µM
CC(=NCC1CCCO1)c1c(O)n(Cc2ccccc2)c(=O)[nH]c1=O (centres undefined),i,i,i,i,i
COc1ccc(-n2nnnc2C(CCSC)N2CCC(n3c(=O)[nH]c4ccccc43)CC2)cc1 (centres undefined),?,i,21µM,?,?
O=C(Nc1ccc(Cl)cc1C(=O)c1ccccc1)c1ccco1,i,i,i,i,i
O=c1c2ccccc2nc2n1CCS2(=O)=O,i,-88.5,i,i,2.91µM
C1=NCCc2c1[nH]c1ccccc21,?,i,?,16µM,i
S=P(N1CCOCC1)(N1CC1)N1CC1,i,i,6.5µM,i,5.2µM
CCCCCCC(=O)N/N=C/c1c(O)n(CCc2ccccc2)c(=O)[nH]c1=O,i,i,18µM,?,?
CC(C)(C)NCC(O)c1ccccc1Cl (centres undefined),nt,nt,i,nt,i
COc1ccc(-n2nnnc2C(CCc2ccccc2)N2CCC(n3c(=O)[nH]c4ccccc43)CC2)cc1 (centres undefined),16µM,nt,23µM,13µM,?
Cc1ccccc1NC(=O)Cc1nc(COC(=O)c2cc([N+](=O)[O-])ccc2N)cs1,i,i,?,i,i
O=C1CCN(C(=O)Cc2ccccc2[N+](=O)[O-])CC1,i,i,i,i,i
COC(=O)C1=C(c2ccc(F)cc2OCc2ccccc2)C[C@@H]2CC[C@H]1N2C(=O)NC1CC1,i,i,?,i,16.4µM
CCCC[n+]1cc(/N=C(\[O-])OC)on1,i,i,i,i,i
C[C@@H]1O[C@@H](O[C@@H]2C=C3CC[C@@H]4C(CC[C@]5(C)[C@@H](c6ccc(=O)oc6)CC[C@]45O)[C@@]3(C)CC2)[C@H](O)[C@H](O)[C@H]1O (some centres undefined),0.018µM,-56,0.16µM,0.0046µM,0.16µM
CC1=C(/C=C/c2ccccc2)CCN(C)C1,i,i,i,i,i
CC(=O)O[C@@H]1[C@H]2CC[C@@H]3[C@]1(C[C@@H](OC(C)=O)[C@@]1(O)C([C@@H]4O[C@@H]4C1(C)C)[C@]3(C)O)C[C@@]2(C)O (some centres undefined),i,i,i,i,i
COC(=O)C1=C(c2cc3ccccc3o2)C[C@@H]2CC[C@H]1N2C(=O)N1CCCC1,i,i,16.4µM,i,?
COC(=O)c1ccc(CC(C(=O)c2ccccc2)N(C)C)cc1 (centres undefined),i,i,?,i,?
SMILES,HT1080-NT tox,IL-1B inflam inh,DT40 TDP1 no CPT,HT1080 IDH1KD tx,DT40 TDP1 CPT
COC(=O)C1=C(c2ccc(S(C)(=O)=O)cc2)C[C@@H]2CC[C@H]1N2C(=O)N1CCCCC1,i,i,i,i,i
C[C@H]1C[C@H]2[C@@H]3CCC4=CC(=O)C=C[C@]4(C)[C@@]3(F)[C@@H](O)C[C@]2(C)[C@@]1(O)C(=O)CCl,nt,nt,0.053µM,nt,i
CC(=O)N1CCCc2cc(S(=O)(=O)N3CCCC(C(=O)Nc4cccc(F)c4)C3)ccc21 (centres undefined),i,i,?,i,?
CC(=O)O[C@@]12CO[C@@H]1C[C@H](O)[C@@]1(C)C(=O)[C@H](O)C3=C(C)[C@@H](O)C[C@@](O)([C@@H](OC(=O)c4ccccc4)C12)C3(C)C (some centres undefined),?,i,9.2µM,?,9.2µM
COC(=O)C1=C(c2ccc(Cl)c(C(F)(F)F)c2)C[C@@H]2CC[C@H]1N2C(=O)NCCNC(C)=O,?,i,?,i,i
CCC(=O)N1c2ccc(S(=O)(=O)CCC(=O)N3CCC4(CC3)OCCO4)cc2CC1C (centres undefined),i,i,i,i,i
S=C=Nc1cccc(C2(N3CCCCC3)CCCCC2)c1,23µM,-54,16µM,18µM,21µM
Cc1c(Cl)cccc1NC(=O)c1oc2ccc(S(=O)(=O)N3CCC4(CC3)OCCO4)cc2c1C,nt,nt,4.11µM,nt,4.11µM
Cc1nn(Cc2ccccc2)c(C)c1C(=O)OCC(=O)Nc1cccc(S(N)(=O)=O)c1,i,i,i,i,i
CC1(C)S[C@@H]2[C@H](N3C(=O)C(c4ccccc4)NC3(C)C)C(=O)N2[C@H]1C(=O)O (some centres undefined),nt,nt,i,nt,i
O=CC1=C(N2CCOCC2)/C(=C\c2ccccc2)CC1,i,?,?,i,?
CS(=O)(=O)c1ccc(C2=C(CNC(=O)c3cccnc3)[C@H]3CC[C@@H](C2)N3Cc2ccco2)cc1,i,i,i,i,i
CC12CCC3C(CC=C4CC(O)CCC43C)C1C/C(=C\c1ccccc1F)C2=O (centres undefined),?,i,23µM,?,?
CCc1nn(CC(=O)N2CCC3(CC2)OCCO3)c(=O)c2cccn12,i,i,i,i,i
CC(=O)O[C@@H]1CC[C@]2(C)C3CC[C@]4(C)C(=O)[C@H](O)CC4C3[C@@H](OC(C)=O)C[C@H]2C1 (some centres undefined),i,i,?,i,?
O=C(/C=C/c1ccccc1)c1c(O)n(CCc2ccccc2)c(=O)[nH]c1=O,i,i,2.6µM,i,5.2µM
O=C1NC(=O)N(c2ccccc2)C(=O)/C1=C/c1ccoc1,i,i,i,i,?
COc1ccc(S(=O)(=O)N(C)C[C@H]2OCCCC[C@@H](C)Oc3ccc(N(C)C)cc3C(=O)N([C@H](C)CO)C[C@@H]2C)cc1,i,i,23.1µM,i,?
CC(=O)Nc1ccc(S(=O)(=O)N(C)CCOCc2ccccc2)cc1,i,i,18.4µM,i[9.24 µM],23.1µM
COC(=O)C1=C(c2ccc(OC(F)(F)F)cc2)C[C@@H]2CC[C@H]1N2C(=O)NCc1cc(C)oc1C(F)(F)F,i,i,20.6µM,?,?
O=C(O)c1cc[c]([Hg][Cl])cc1,16.4µM,-101.1,0.92µM,18.4µM,0.651µM
COC(=O)C1=C(c2ccc(F)cc2OCc2ccccc2)C[C@@H]2CC[C@H]1N2C(=O)NCCOc1ccccc1,i,?,16µM,i,?
CCCCCCCSc1cc(OC)c(CCNC)cc1OC,23µM,-79,15µM,i[9.24 µM],?
